Assay [1] is described as follows: Nuclear factor erythroid 2-related factor 2/antioxidant responsive element (Nrf2/ARE) small molecule agonists: qHTS cell viability counter screen in human keratinocytes (AID 1919968; active means well fitted curve in the direction sought with a large enough effect in the repeat runs; an effect the other way counts as inactive or inconclusive; further: nearly all actives have a fitted effect of over 55% in size). In short, it runs like this:
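Seed 1,500 KeratinoSens cells per well, then incubate 5 h at 37 C/5% CO2. Add compounds in DMSO and incubate 23 h. Add CellTiter-Fluor, wait 1 h and read fluorescence.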
For orientation: Quantitative high-throughput screening tests each substance at several concentrations.

Assay [2] in a line: Nuclear factor erythroid 2-related factor 2/antioxidant responsive element (Nrf2/ARE) small molecule agonists: luciferase reporter gene qHTS assay in human keratinocytes (AID 1919969). Further: nearly all actives have a fitted effect of over 35% in size. Background: Reporter assays use an easily measured gene product as a stand-in for the process of interest.
Assay [3] has as its target Gonadotropin-releasing hormone receptor (Homo sapiens) (UniProt P30968). The assay can be described thus: Human gonadotropin-releasing hormone receptor (GnRHR) small molecule agonists, calcium flux assay in GnRHR-HEK293 cells (AID 1920063). Further: nearly all actives have a fitted effect of over 35% in size. In short, it runs like this: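 Cells: HEK293 stably expressing human GnRHR. Steps: overnight (18 h) culture, 1 h calcium dye loading at 37 C, compound addition, kinetic fluorescence read at 480/540 nm. Each compound tested at 15 concentrations in triplicate.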

The target in assay [4] is KiSS-1 receptor (Homo sapiens) (UniProt Q969F8). As to the kind of experiment: Human kisspeptin (KISS1R) small molecule agonists, calcium flux assay in KISS1R-HEK293 cells (AID 1920064; active means well fitted curve in the direction sought with a large enough effect in the repeat runs; an effect the other way counts as inactive or inconclusive). In short, it runs like this:
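Cells plated and incubated 18 h; dye added, 1 h at 37 C; compounds in DMSO pinned in; signal read at 480/540 nm every second for 3 min. Each compound tested at 15 concentrations in triplicate.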
(A change in cytosolic calcium serves as a functional read-out for many receptors and channels.)

A short description of assay [5]: G protein-coupled receptor (GPCR) small molecule agonists, calcium flux assay: HEK293 wild type cell line counter screen (AID 1920065). An outline of the steps: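 Counter-screen of the Tox21 10K library for non-specific calcium release: dye-loaded cells received compounds in DMSO and were monitored by kinetic fluorescence (480/540 nm, 3 min). Fifteen concentrations, run in triplicate.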

Assay [6] in a line: p53 small molecule agonists, cell-based qHTS assay with human liver microsomes (AID 1963577). In short, it runs like this: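 Fluorescence of the beta-lactamase reporter in p53RE-bla cells, detected with LiveBLAzer substrate (2 h, room temperature, dark), served as the read-out after 16 h compound exposure at 37 C with human liver microsomes and NADPH, each 0.5 mg/mL final.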

Assay [7] can be described thus: p53 small molecule agonists, cell-based qHTS assay with rat liver microsomes (AID 1963578). In short, it runs like this: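 Cells carrying a p53 response element–beta-lactamase reporter were plated and rested 5 h, then dosed with compound in DMSO plus rat liver microsomes and NADPH, each at 0.5 mg/mL final. After 16 h at 37 C, LiveBLAzer substrate was added for 2 h.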

Assay [8] can be described thus: p53 small molecule agonists, cell-based qHTS assay with human liver microsomes: qHTS cell viability counter screen (AID 1963579). Further: nearly all actives have a fitted effect of over 45% in size. An outline of the steps: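 Cytotoxicity counter screen: p53RE-bla, 4,000 cells/well; 5 h settle, 37 C/5% CO2; cpd + HLM 0.5 mg/mL + NADPH 0.5 mg/mL (final); 16 h, 37 C; CellTiter-Glo, 30 min RT, luminescence.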
Assay [9] is described as follows: p53 small molecule agonists, cell-based qHTS assay with rat liver microsomes: qHTS cell viability counter screen (AID 1963580). Further: nearly all actives have a fitted effect of over 45% in size. An outline of the steps:
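HCT-116 p53RE-bla, 4,000 cells/well, 5 h pre-incubation; cpd + rat liver microsomes 0.5 mg/mL + NADPH 0.5 mg/mL (final); 16 h, 37 C; CellTiter-Glo, 30 min RT; luminescence.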

Assay [10] in a line: p53 small molecule agonists, cell-based qHTS assay: qHTS cell viability counter screen (AID 1963581). Further: nearly all actives have a fitted effect of over 45% in size. In short, it runs like this: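 Cells: HCT-116 with p53 response element-driven beta-lactamase. Treatment: 16 h, 37 C, compounds in DMSO. Read: CellTiter-Glo luminescence after 30 min RT.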
A short description of assay [11]: p53 small molecule agonists, cell-based qHTS assay (AID 1963582; active means well fitted activation curve with a large enough effect in the signal ratio in the repeat runs, not every such curve was filed as active; the % refers to the signal ratio). An outline of the steps: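 Quantitative HTS in p53RE-bla cells: after a 5 h settling period, compounds delivered in DMSO were left on cells for 16 h at 37 C, and reporter induction was measured as fluorescence following 2 h substrate loading.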
Assay [12] addresses 5-hydroxytryptamine receptor 2A (Homo sapiens) (UniProt P28223). The assay can be described thus: 5-hydroxytryptamine receptor 2A (HTR2A) small molecule antagonists, cell-based qHTS assay (AID 1963586). Further: nearly all actives have a fitted effect of over 45% in size. In short, it runs like this: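 Antagonist-mode intracellular calcium assay: DOI (4 nM) added after 5 min compound pre-incubation at room temperature to dye-loaded HTR2A-CHO cells. Fluorescence followed for 3 min, sampled every second.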

Assay [13] has the same target. As to the kind of experiment: 5-hydroxytryptamine receptor 2A (HTR2A) small molecule agonists, cell-based qHTS assay (AID 1963587). Further: nearly all actives have a fitted effect of over 30% in size. An outline of the steps: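 Kinetic calcium-flux fluorescence (2 min, 1 sec intervals) after compound addition in agonist mode. HTR2A-CHO cells were cultured 18 h, then dye-loaded 1 h at 37 C.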
Assay [14] concerns the target Muscarinic acetylcholine receptor M1 (Homo sapiens) (UniProt P11229). As to the kind of experiment: Cholinergic receptor muscarinic 1 (CHRM1) small molecule antagonists, cell-based qHTS assay (AID 1963588). Further: nearly all actives have a fitted effect of over 40% in size. Further: potency means the concentration at half of the fitted maximal effect. An outline of the steps: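 CHRM1-CHO calcium-flux assay, antagonist mode. Cells were seeded 18 h, dye-loaded 1 h at 37 C and given compound for 5 min at RT, then acetylcholine was added at 50nM. FDSS fluorescence was read 3 min; 15 concentrations, three runs.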

For assay [15] the target is unchanged. As to the kind of experiment: Cholinergic receptor muscarinic 1 (CHRM1) small molecule agonists, cell-based qHTS assay (AID 1963589). Further: nearly all actives have a fitted effect of over 35% in size. An outline of the steps:
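Agonist-mode qHTS in CHO cells stably carrying human muscarinic M1. Intracellular calcium is tracked by fluorescence every second after compound transfer; each compound runs at 15 concentrations in three independent runs.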

Assay [16] can be described thus: cAMP Responsive Elements (CRE) small molecule agonists, cell-based qHTS assay (AID 1963590). An outline of the steps: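 Agonist mode qHTS in CRE-bla HEK 293T cells: compounds dosed from DMSO for 3 h at 37 C/5% CO2, followed by LiveBLAzer B/G FRET substrate for 2 h at room temperature.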
Assay [17] can be described thus: cAMP Responsive Elements (CRE) small molecule antagonists, cell-based qHTS assay (AID 1963591; active means well fitted inhibition curve with a large enough effect in the signal ratio in the repeat runs, not every such curve was filed as active; the % refers to the signal ratio). An outline of the steps: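 Antagonist mode: test compounds are co-incubated with the adenylyl cyclase activator NKH477 (0.25 uM final) on CRE-bla HEK293T cells for 3 h at 37 °C, followed by LiveBLAzer substrate loading.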
Assay [18] concerns the target Beta-2 adrenergic receptor (Homo sapiens) (UniProt P07550). As to the kind of experiment: Adrenergic beta2 receptor (ADRB2) small molecule antagonists, cell-based qHTS assay (AID 1963592). Further: series mostly up to about 92 µM; nearly all actives have a fitted effect of over 50% in size. In short, it runs like this:
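Cells (CHO, stable ADRB2 overexpression) incubated 18-20hr at 37C; compounds added from DMSO; agonist mix (1nM isoproterenol, 100uM IBMX, 25uM Ro-20-1724) added; 0.5hr RT; d2-cAMP and anti-cAMP-cryptate added; 1hr RT; 665/615 nm read.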

Assay [19] addresses D(2) dopamine receptor (Homo sapiens) (UniProt P14416). As to the kind of experiment: Dopamine D2 receptor (DRD2) small molecule agonists, cell-based qHTS assay (AID 1963594). Further: nearly all actives have a fitted effect of over 35% in size. In short, it runs like this:
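cAMP accumulation in DRD2-HEK293 cells measured by HTRF after 1 h detection; compounds added 10 min before NKH477 (200nM […]) forskolin-analogue stimulation, 30 min at room temperature, with Ro20-1724 present at 0.1 mM final.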

The target is the same in assay [20]. The assay can be described thus: Dopamine D2 receptor (DRD2) small molecule antagonists, cell-based qHTS assay (AID 1963595; active means well fitted inhibition curve with a large enough effect in the signal ratio in the repeat runs, with a control signal flat; the % refers to the signal ratio). An outline of the steps:
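Readout: HTRF cAMP, cAMP-d2 competing with cellular cAMP for anti-cAMP cryptate, read after 1 h. Cells: DRD2-HEK293. Conditions: 0.1 mM Ro20-1724, 12 nM quinpirole, 200 nM NKH477, 30 min RT.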

Unmarked numbers belong to inactive results. Results filed as inconclusive are left out. The source made the active and inactive calls. Unless noted, the call rests on the fitted dose curve.

Gonadotropin-releasing hormone receptor (Homo sapiens), sequence (P30968 whole entry, looked up): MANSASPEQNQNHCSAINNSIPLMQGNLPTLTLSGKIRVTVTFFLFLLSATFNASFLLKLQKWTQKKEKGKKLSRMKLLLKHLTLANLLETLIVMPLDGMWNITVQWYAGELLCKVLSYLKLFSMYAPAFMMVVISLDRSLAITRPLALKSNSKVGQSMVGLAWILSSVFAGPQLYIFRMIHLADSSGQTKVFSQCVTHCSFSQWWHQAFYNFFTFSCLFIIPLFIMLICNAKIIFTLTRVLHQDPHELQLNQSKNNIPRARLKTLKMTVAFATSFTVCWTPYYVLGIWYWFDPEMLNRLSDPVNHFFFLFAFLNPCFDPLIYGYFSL
Muscarinic acetylcholine receptor M1 (Homo sapiens), sequence (P11229 whole entry, looked up): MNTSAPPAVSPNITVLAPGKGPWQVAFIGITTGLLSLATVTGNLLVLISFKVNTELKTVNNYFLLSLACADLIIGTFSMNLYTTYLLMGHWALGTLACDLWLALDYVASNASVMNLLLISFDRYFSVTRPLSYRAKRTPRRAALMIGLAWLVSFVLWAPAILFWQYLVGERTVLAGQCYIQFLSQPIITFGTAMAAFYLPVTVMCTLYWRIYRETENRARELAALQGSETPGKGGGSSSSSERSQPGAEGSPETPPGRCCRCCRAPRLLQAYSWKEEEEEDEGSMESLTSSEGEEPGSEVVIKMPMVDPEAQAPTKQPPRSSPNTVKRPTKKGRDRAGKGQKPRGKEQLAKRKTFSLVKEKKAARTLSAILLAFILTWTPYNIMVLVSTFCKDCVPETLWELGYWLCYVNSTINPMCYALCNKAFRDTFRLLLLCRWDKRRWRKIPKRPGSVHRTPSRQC
5-hydroxytryptamine receptor 2A (Homo sapiens), sequence (P28223 whole entry, looked up): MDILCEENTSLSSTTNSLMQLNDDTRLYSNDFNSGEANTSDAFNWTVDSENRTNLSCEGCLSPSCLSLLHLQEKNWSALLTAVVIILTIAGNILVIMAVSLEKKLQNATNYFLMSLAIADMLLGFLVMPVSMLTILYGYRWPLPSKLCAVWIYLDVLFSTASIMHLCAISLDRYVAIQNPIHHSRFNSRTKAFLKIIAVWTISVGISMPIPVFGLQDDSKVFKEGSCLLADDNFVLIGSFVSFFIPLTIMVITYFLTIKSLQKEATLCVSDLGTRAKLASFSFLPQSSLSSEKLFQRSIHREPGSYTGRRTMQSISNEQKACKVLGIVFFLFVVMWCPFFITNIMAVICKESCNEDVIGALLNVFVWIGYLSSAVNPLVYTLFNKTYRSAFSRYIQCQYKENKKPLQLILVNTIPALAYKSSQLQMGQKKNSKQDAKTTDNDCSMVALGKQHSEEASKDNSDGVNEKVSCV
Beta-2 adrenergic receptor (Homo sapiens), sequence (P07550 whole entry, looked up): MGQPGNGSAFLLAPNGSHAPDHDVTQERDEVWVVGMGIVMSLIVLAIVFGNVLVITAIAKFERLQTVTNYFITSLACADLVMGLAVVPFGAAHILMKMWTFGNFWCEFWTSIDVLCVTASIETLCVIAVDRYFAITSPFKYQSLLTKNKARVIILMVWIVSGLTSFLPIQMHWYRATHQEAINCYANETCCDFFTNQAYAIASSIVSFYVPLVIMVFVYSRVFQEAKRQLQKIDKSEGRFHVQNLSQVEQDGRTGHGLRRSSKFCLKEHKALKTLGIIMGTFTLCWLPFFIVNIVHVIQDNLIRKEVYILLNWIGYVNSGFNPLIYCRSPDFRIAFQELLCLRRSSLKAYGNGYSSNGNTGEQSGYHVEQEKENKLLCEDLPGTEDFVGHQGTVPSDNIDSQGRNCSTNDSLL
D(2) dopamine receptor (Homo sapiens), sequence (P14416 whole entry, looked up): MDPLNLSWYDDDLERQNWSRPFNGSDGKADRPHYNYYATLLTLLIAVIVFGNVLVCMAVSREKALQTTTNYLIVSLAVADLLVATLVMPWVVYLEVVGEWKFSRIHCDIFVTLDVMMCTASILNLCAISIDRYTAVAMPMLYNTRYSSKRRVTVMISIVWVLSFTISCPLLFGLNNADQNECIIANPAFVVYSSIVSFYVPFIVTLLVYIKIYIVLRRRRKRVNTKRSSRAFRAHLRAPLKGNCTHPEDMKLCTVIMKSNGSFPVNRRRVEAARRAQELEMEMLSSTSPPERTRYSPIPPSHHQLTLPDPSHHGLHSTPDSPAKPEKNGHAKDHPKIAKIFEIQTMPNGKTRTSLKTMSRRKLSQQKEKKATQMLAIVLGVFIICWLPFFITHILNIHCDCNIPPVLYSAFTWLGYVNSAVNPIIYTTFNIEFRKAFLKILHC
KiSS-1 receptor (Homo sapiens), sequence (Q969F8 whole entry, looked up): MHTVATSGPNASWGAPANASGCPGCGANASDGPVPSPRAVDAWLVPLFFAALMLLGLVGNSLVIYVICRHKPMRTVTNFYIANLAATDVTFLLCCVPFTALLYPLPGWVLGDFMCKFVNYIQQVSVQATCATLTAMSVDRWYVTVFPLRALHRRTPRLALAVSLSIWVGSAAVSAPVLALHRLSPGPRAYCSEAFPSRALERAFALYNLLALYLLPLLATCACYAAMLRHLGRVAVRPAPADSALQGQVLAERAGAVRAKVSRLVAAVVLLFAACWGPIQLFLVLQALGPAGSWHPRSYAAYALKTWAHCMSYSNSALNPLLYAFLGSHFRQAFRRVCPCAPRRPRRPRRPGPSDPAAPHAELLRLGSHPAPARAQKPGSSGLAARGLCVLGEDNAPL

On to `Cc1ccc(C)c(N)c1`, for which the Potency entry in assay [1], in [2], in assay [3], in assay [6], in [7] and in assay [8] was “inactive” each time. Moreover, the Potency result in [9], in [10], in [11], in [12], in assay [13] and in assay [14] was “inactive” throughout. Besides, the Potency entry in assay [15], in assay [16], in assay [17], in assay [18], in assay [19] and in [20] was “inactive” in each case. Moreover, the result in assay [4] and in [5] was inactive.
In the case of `CC1CCCO1` (stereo not given), the Potency result in [1], in assay [2], in [3], in assay [6], in assay [7] and in [8] was “inactive” each time. The Potency entry in [9], in assay [10], in assay [11], in assay [12], in assay [13] and in assay [14] was “inactive” throughout. Besides, the Potency entry in [15], in assay [16], in assay [17], in assay [18], in assay [19] and in assay [20] was “inactive” each time. Besides, the outcome in assay [4] and in [5] was inactive.
On to `Cc1cccc(C)c1NC(=O)c1cc(S(N)(=O)=O)c(Cl)cc1O`, for which the Potency result in assay [1], in assay [2], in [3], in [6], in assay [7] and in assay [8] was “inactive” each time. Moreover, the Potency result in [9], in assay [10], in [11], in assay [12], in assay [13] and in assay [15] was “inactive” each time. In addition, the Potency entry in assay [16], in assay [17], in assay [18], in assay [19] and in assay [20] was “inactive” throughout. Moreover, the result in [4] and in assay [5] was inactive. Moreover, the Potency in [14] was 3.3 nM (active).
For `CC(C)=CCCC(C)C=O` (stereo not given), the Potency result in assay [1], in assay [2], in assay [3], in [6], in [7] and in assay [8] was “inactive” each time. Moreover, the Potency result in assay [9], in assay [10], in assay [11], in assay [12], in [13] and in assay [14] was “inactive” in each case. Moreover, the Potency result in [15], in assay [16], in assay [17], in assay [18], in [19] and in assay [20] was “inactive” each time. Also, the result in [4] and in assay [5] was inactive.
Consider `CC/C=C(\C)C=O`, for which the Potency entry in [1], in [2], in [3], in [6], in assay [7] and in assay [8] was “inactive” in each case. Besides, the Potency entry in assay [9], in [10], in assay [11], in assay [12], in assay [13] and in assay [14] was “inactive” each time. In addition, the Potency entry in assay [15], in [16], in [17], in [18], in assay [19] and in [20] was “inactive” each time. Further, the outcome in assay [4] and in assay [5] was inactive.
In the case of `Cc1cc(S(=O)(=O)O)c(N)cc1Cl`, the Potency entry in [1], in assay [2], in assay [3], in [6], in assay [7] and in assay [8] was “inactive” each time. In addition, the Potency result in assay [9], in assay [10], in [11], in [12], in assay [13] and in assay [14] was “inactive” throughout. Moreover, the Potency result in [15], in assay [16], in [17], in assay [18], in assay [19] and in assay [20] was “inactive” throughout. Further, the result in assay [4] and in assay [5] was inactive.

Values taken from PubChem BioAssay (Tox21).
